Laboratory results published in PubChem BioAssay (EPA / NIEHS).
Active and inactive are the calls of the source. The calls were made as follows: active = hit-call score of the fitted dose curve at least 0.9, where 1 is the maximum; inactive = score below 0.9.

Columns and labels:
[1] = read-out: Human Leukocyte Antigen - DR isotype (HLADR), HLA-DRA (gene 3122); experiment: BSK_BE3C_HLADR: BioMAP Diversity Plus: BE3C Assay for Human Leukocyte Antigen - DR isotype (HLADR) Biomarker Activity (AID 2283032); conditions: primary human bronchial epithelial cells; actives raise or lower the signal
Procedure, shortened: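 Primary human bronchial epithelial cells (BE3C); 24 h chemical exposure; HLA-DR by ELISA; bidirectional curve fit vs DMSO baseline.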

[2] = read-out: Monokine induced gamma interferon (MIG), CXCL9 (gene 4283); experiment: BSK_BE3C_MIG: BioMAP Diversity Plus: BE3C Assay for Monokine induced gamma interferon (MIG) Biomarker Activity (AID 2283035); conditions: primary human bronchial epithelial cells; actives raise or lower the signal;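 as to outcome: MIG protein measured by ELISA in BE3C cultures after 24 h of dosing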
Procedure, shortened: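 Dose cells (human primary bronchial epithelial), incubate 24 h, quantify MIG by ELISA, then fit concentration–response in both directions relative to DMSO control.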

[3] = read-out: Transforming growth factor beta 1 (TGFb1), TGFB1 (gene 7040); experiment: BSK_BE3C_TGFb1: BioMAP Diversity Plus: BE3C Assay for Transforming growth factor beta 1 (TGFb1) Biomarker Activity (AID 2283036;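 as to outcome: TGF-b1 protein level measured by ELISA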); conditions: primary human bronchial epithelial cells; actives raise or lower the signal
Procedure, shortened: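 Read-out: ELISA for TGF-b1 in primary human bronchial epithelial cultures, 24 h post-dose. Bidirectional curve fitting vs DMSO control; gain or loss of signal both scored.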

[4] = read-out: Plasminogen activator inhibitor-1 (PAI1), SERPINE1 (gene 5054); experiment: BSK_BE3C_PAI1: BioMAP Diversity Plus: BE3C Assay for Plasminogen activator inhibitor-1 (PAI1) Biomarker Activity (AID 2283037); conditions: primary human bronchial epithelial cells; actives raise or lower the signal
Procedure, shortened: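 ELISA read-out of PAI-1 from human bronchial epithelial primary cells, 24 h post-dosing; bidirectional curve fit vs DMSO baseline, gain or loss of signal scored.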

[5] = read-out: urokinase plasminogen activator (uPA), PLAU (gene 5328); experiment: BSK_BE3C_uPA: BioMAP Diversity Plus: BE3C Assay for urokinase plasminogen activator (uPA) Biomarker Activity (AID 2283038); conditions: primary human bronchial epithelial cells; actives raise or lower the signal;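 also: uPA protein level quantified by ELISA in cell cultures; uPA read one day after compound addition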
Procedure, shortened: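 Primary human bronchial epithelial cells, uPA measured by ELISA 24 h after dosing. Bidirectional change relative to DMSO; cytotoxicity checked in parallel cultures by sulforhodamine B total-protein staining.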

[6] = read-out: Urokinase-type plasminogen activator receptor (uPAR), PLAUR (gene 5329); experiment: BSK_BE3C_uPAR: BioMAP Diversity Plus: BE3C Assay for Urokinase-type plasminogen activator receptor (uPAR) Biomarker Activity (AID 2283039); conditions: primary human bronchial epithelial cells; actives raise or lower the signal;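 as to outcome: uPAR protein level measured by ELISA on the cells; cells exposed to compound for one day before measurement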
Procedure, shortened: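 ELISA readout of uPAR on human lung primary bronchial epithelial cells, 24 h post-dosing. Bidirectional curve fit relative to DMSO vehicle baseline; gain or loss of signal both scored.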

[7] = read-out: Interleukin-6 (IL6), IL6 (gene 3569); experiment: BSK_CASM3C_IL6: BioMAP Diversity Plus: CASM3C Assay for Interleukin-6 (IL6) Biomarker Activity for (AID 2283040); conditions: primary human coronary artery smooth muscle cells; actives raise or lower the signal
[8] = read-out: Tissue plasminogen activator (tPA), PLAT (gene 5327); experiment: BSK_BE3C_tPA: BioMAP Diversity Plus: BE3C Assay for Tissue plasminogen activator (tPA) Biomarker Activity (AID 2283041); conditions: primary human bronchial epithelial cells; actives raise or lower the signal;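 as to outcome: tPA level quantified by ELISA one day after compound addition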
Procedure, shortened: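 ELISA read-out of tPA on human primary bronchial epithelial cells, 24 h post-dosing; bidirectional fit vs DMSO negative control/baseline.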

[9] = read-out: Interleukin-8 (IL8), CXCL8 (gene 3576); experiment: BSK_CASM3C_IL8: BioMAP Diversity Plus: CASM3C Assay for Interleukin-8 (IL8) Biomarker Activity (AID 2283042); conditions: primary human coronary artery smooth muscle cells; actives raise or lower the signal;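 also: IL-8 protein level quantified by ELISA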
[10] = read-out: Human Leukocyte Antigen - DR isotype (HLADR), HLA-DRA (gene 3122); experiment: BSK_CASM3C_HLADR: BioMAP Diversity Plus: CASM3C Assay for Human Leukocyte Antigen - DR isotype (HLADR) Biomarker Activity (AID 2283043); conditions: primary human coronary artery smooth muscle cells; actives raise or lower the signal;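 also: cell-surface HLA-DR protein level quantified by ELISA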
[11] = read-out: Macrophage colony-stimulating factor (MCSF), CSF1 (gene 1435); experiment: BSK_CASM3C_MCSF: BioMAP Diversity Plus: CASM3C Assay for Macrophage colony-stimulating factor (MCSF) Biomarker Activity (AID 2283044); conditions: primary human coronary artery smooth muscle cells; actives raise or lower the signal;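 also: M-CSF protein amount quantified by ELISA after 24 h exposure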
[12] = read-out: Low-density lipoprotein receptor (LDLR), LDLR (gene 3949); experiment: BSK_CASM3C_LDLR: BioMAP Diversity Plus: CASM3C Assay for Low-density lipoprotein receptor (LDLR) Biomarker Activity (AID 2283045); conditions: primary human coronary artery smooth muscle cells; actives raise or lower the signal;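 also: LDLR protein level on the cell surface quantified by ELISA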
[13] = read-out: Monocyte Chemoattractant Protein-1 (MCP1), CCL2 (gene 6347); experiment: BSK_CASM3C_MCP1: BioMAP Diversity Plus: CASM3C Assay for Monocyte Chemoattractant Protein-1 (MCP1) Biomarker Activity (AID 2283046); conditions: primary human coronary artery smooth muscle cells; actives raise or lower the signal;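 also: MCP-1 level quantified by ELISA 24 h after dosing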
[14] = BSK_CASM3C_Proliferation: Cell Proliferation Assessment in the BioMAP Diversity Plus: CASM3C Assay (AID 2283047); conditions: primary human coronary artery smooth muscle cells;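 also: sulforhodamine B total protein stain as relative cell number at 560 nm; sub-confluent cells exposed 48 h before staining; fitted both ways against DMSO so gain or loss of cell number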
[15] = read-out: Monokine induced gamma interferon (MIG), CXCL9 (gene 4283); experiment: BSK_CASM3C_MIG: BioMAP Diversity Plus: CASM3C Assay for Monokine induced gamma interferon (MIG) Biomarker Activity (AID 2283048); conditions: primary human coronary artery smooth muscle cells; actives raise or lower the signal;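 also: MIG protein level measured by ELISA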
[16] = read-out: serum amyloid A (SAA), SAA1 (gene 6288); experiment: BSK_CASM3C_SAA: BioMAP Diversity Plus: CASM3C Assay for serum amyloid A (SAA) Biomarker Activity (AID 2283049); conditions: primary human coronary artery smooth muscle cells; actives raise or lower the signal;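 also: SAA protein level quantified by ELISA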
[17] = BSK_CASM3C_SRB: Viability Assessment in the BioMAP Diversity Plus: CASM3C Assay (AID 2283050); conditions: primary human coronary artery smooth muscle cells;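 also: total protein by SRB staining as cytotoxicity measure in parallel cultures; cells exposed to compound for 24 h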
[18] = read-out: Thrombomodulin, THBD (gene 7056); experiment: BSK_CASM3C_Thrombomodulin: BioMAP Diversity Plus: CASM3C Assay for Thrombomodulin Biomarker Activity (AID 2283051); conditions: primary human coronary artery smooth muscle cells; actives raise or lower the signal;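 also: thrombomodulin protein level measured by ELISA 24 h after dosing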
[19] = read-out: Interferon-gamma inducible Protein 10 (IP10), CXCL10 (gene 3627); experiment: BSK_BE3C_IP10: BioMAP Diversity Plus: BE3C Assay for Interferon-gamma inducible Protein 10 (IP10) Biomarker Activity (AID 2283034); conditions: primary human bronchial epithelial cells; actives raise or lower the signal
Procedure, shortened: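 ELISA readout of IP-10 in BE3C system: primary human bronchial epithelial cells, 24 h post-dosing; bidirectional curve fit vs DMSO baseline.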

For `CCOP(=S)(OCC)OP(=S)(OCC)OCC`, the outcome [1] was “inactive”, the outcome [2] was “inactive” and the outcome [3] was “inactive”. For the same compound, the outcome [4] was “inactive”, the outcome [5] was “inactive” and the outcome [6] was “inactive”. For the same compound, the outcome [7] was “inactive”, the outcome [8] was “inactive” and the outcome [9] was “inactive”. The outcome [10] was “inactive”, the outcome [11] was “inactive” and the outcome [12] was “inactive”. For the same compound, the outcome [13] was “inactive”, the AC50 [14] was 29 µM (active) and the outcome [15] was “inactive”. For the same compound, the outcome [16] was “inactive”, the outcome [17] was “inactive” and the outcome [18] was “inactive”.

For `O=C1C=CC(=O)c2ccccc21`, the AC50 [1] was 3.32 µM (active), the AC50 [19] was 2.01 µM (active) and the AC50 [2] was 6.51 µM (active). For the same compound, the AC50 [3] was 2.26 µM (active), the AC50 [4] was 3.25 µM (active) and the AC50 [6] was 4.59 µM (active). For the same compound, the AC50 [7] was 9.25 µM (active), the AC50 [8] was 3.27 µM (active) and the AC50 [9] was 20 µM (active). For the same compound, the AC50 [10] was 2.45 µM (active), the AC50 [11] was 5.16 µM (active) and the AC50 [12] was 10.8 µM (active). The AC50 [13] was 8.9 µM (active), the AC50 [14] was 0.474 µM (active) and the AC50 [15] was 30.1 µM (active). The AC50 [16] was 3.37 µM (active), the AC50 [17] was 8.33 µM (active) and the AC50 [18] was 34.1 µM (active).

For `CC(C)O.CC(C)O.OCCN(CCO)CCO.OCCN(CCO)CCO.[Ti]`, the outcome [1] was “inactive”, the outcome [19] was “inactive” and the outcome [2] was “inactive”. The outcome [3] was “inactive”, the outcome [4] was “inactive” and the outcome [5] was “inactive”. For the same compound, the outcome [6] was “inactive”, the outcome [7] was “inactive” and the outcome [8] was “inactive”. For the same compound, the outcome [9] was “inactive”, the outcome [10] was “inactive” and the outcome [11] was “inactive”. The outcome [12] was “inactive”, the outcome [13] was “inactive” and the outcome [14] was “inactive”. The outcome [15] was “inactive”, the outcome [16] was “inactive” and the outcome [17] was “inactive”. The outcome [18] was “inactive”.
